Inconclusive results are not listed. Activity calls are given as the source filed them. Calls follow the shape of the dose curve; as a rule, active = well fitted inhibition curve with a large enough effect; inconclusive = small, poorly fitted or top-dose-only effect; inactive = flat fitted curve, though single readings scatter. Where a SMILES comes first, the peptide text is derived from it. [ ]: non-standard residue; d: D form. ξ: configuration not given here. ξPhe(βξ-Me) = CC(c1ccccc1)C(N)C(=O)O; GABA = NCCCC(=O)O
Experiments:
[1] = molecular target: Glutathione peroxidase 1 (Homo sapiens) (UniProt P07203); assay: Primary qHTS Assay for Inhibitors of Recombinant Selenoprotein Glutathione Peroxidase 1 (GPX1) (AID 1845191); also: nearly all actives have a fitted effect of over 65% in size
Chain of Glutathione peroxidase 1 (Homo sapiens) (P07203 whole entry, looked up): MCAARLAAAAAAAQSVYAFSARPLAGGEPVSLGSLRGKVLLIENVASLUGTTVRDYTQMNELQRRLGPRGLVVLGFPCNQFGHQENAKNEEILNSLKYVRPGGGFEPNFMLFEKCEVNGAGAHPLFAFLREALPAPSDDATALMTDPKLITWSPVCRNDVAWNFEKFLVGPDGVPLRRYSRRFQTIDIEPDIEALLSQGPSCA
In short: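 GR-coupled readout: NADPH consumption tracked by fluorescence, ex 340/em 450 nm, at t=0 and after 15 min at RT. Final mix 10 nM GPX1, 1 mM GSH, 0.5 mM CHP, 0.5 mM NADPH, 100 nM GR, 0.01% BSA, following 30 min enzyme–compound preincubation.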

[2] = molecular target: Phospholipid hydroperoxide glutathione peroxidase GPX4 (Homo sapiens) (UniProt P36969); assay: Primary qHTS Assay for Inhibitors of Recombinant Selenoprotein Glutathione Peroxidase 4 (GPX4) (AID 1845192); also: nearly all actives have a fitted effect of over 65% in size
Chain of Phospholipid hydroperoxide glutathione peroxidase GPX4 (Homo sapiens) (P36969 whole entry, looked up): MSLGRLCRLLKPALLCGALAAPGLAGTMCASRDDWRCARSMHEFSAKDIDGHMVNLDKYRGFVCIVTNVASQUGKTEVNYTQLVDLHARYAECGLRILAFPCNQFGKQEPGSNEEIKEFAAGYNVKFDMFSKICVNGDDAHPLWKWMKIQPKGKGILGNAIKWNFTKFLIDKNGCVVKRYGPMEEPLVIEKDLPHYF
In short: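 Steps: GPX4 plus compound, 30 min RT; add GR/GSH/NADPH master mix; start with cumene hydroperoxide; read 340/450 nm fluorescence at 0 and 15 min. Finals were 200 nM GPX4, 1 mM GSH, 0.5 mM CHP, 0.5 mM NADPH, 100 nM GR.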

[3] = molecular target: Luciferin 4-monooxygenase (Photinus pyralis) (UniProt P08659); assay: Primary firefly luciferase (FLuc) qHTS assay for identification of artifact compounds. (AID 1845220); also: nearly all actives have a fitted effect of over 60% in size
In short: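 Enzymatic FLuc inhibition assay: compounds pre-exposed to luciferin/ATP (10 uM each) for 15 min, then purified P. pyralis enzyme at 10 nM added. Read-out: luminescence at 5 min.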

[4] = system: Nanoluciferase (engineered Oplophorus gracilirostris luciferase); assay: Primary Nanoluciferase (NLuc) qHTS assay for identification of artifact compounds. (AID 1845222);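 also: NLuc secreted into diluted conditioned medium of S16 cells; series mostly up to about 54 µM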
In short: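 S16 cell supernatant NLuc, 1:55; cpds qHTS; 15 min RT dark; Nano-Glo substrate 1:100, 5 min; luminescence; Hill fit of % inhibition.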

Measured: Potency

CC(C)CC1NC(=O)C(C(C)c2ccccc2)NC(=O)C(C(C)C)NC(=O)C(C)NC(=O)CCCNC(=O)C(Cc2c[nH]c3ccccc23)NC(=O)C(C)NC1=O (stereo not drawn) (cyclo([GABA]AV[ξPhe(βξ-Me)]LAW); configuration not given here)
inactive: all assays above

C/C(=C/CO)CC[C@@H]1[C@@]2(C)CCC[C@](C)(C(=O)O)C2CC[C@@]1(C)O (stereo partly specified)
inactive: all assays above

CCc1nc(C(N)=O)c(Nc2ccc(N3CCC(N4CCN(C)CC4)CC3)c(OC)c2)nc1NC1CCOCC1
inactive: all assays above

CC12CCC3C(C)(C)C(O)CCC3(C)C1Cc1c(oc(C(=O)O)cc1=O)O2 (stereo unspecified)
inactive: all assays above

CC(O)(CC(=O)O)CC(=O)O[C@@H]1[C@@H](O)[C@H](OCCc2ccccc2)O[C@H](CO)[C@H]1O (stereo partly specified)
inactive: all assays above

COC1=CC(=O)C[C@@H](C)[C@]12Oc1cc(OC)cc(OC)c1C2=O
inactive: all assays above

CC(=O)c1c(C)cc(O)cc1O[C@@H]1O[C@H](CO)[C@@H](O)[C@H](O)[C@H]1O
inactive: all assays above

CC(=O)NC(C(=O)OC1CCC(C)(C)C2CC=C3C(=O)OCC3(O)C12C)C(C)C (stereo unspecified)
inactive: all assays above

C=C(C)C(=O)O[C@H]1C[C@@](C)(OC(C)=O)[C@@]2(O)CC[C@@](C)(O)[C@H](OC(C)=O)[C@@]23OC(=O)C(COC)=C13
inactive: all assays above

CC(=O)c1c(C)cc(O[C@@H]2O[C@H](CO)[C@@H](O)[C@H](O)[C@H]2O)cc1O
inactive: all assays above

COc1ccc(/C=C/C(=O)O[C@@H]2[C@@H](O)[C@H](C)O[C@@H](OC3C4C=COC(O[C@@H]5O[C@H](CO)[C@@H](O)[C@H](O)[C@H]5O)C4C4(CO)OC34)[C@@H]2O)cc1OC (stereo partly specified)
inactive: all assays above

CC(C)CC(=O)OC[C@H]1O[C@@](COC(=O)CC(C)C)(O[C@H]2O[C@H](CO)[C@@H](O)[C@H](O)[C@H]2OC(=O)CC(C)C)[C@@H](OC(=O)CC(C)C)[C@@H]1O
inactive: all assays above

COc1ccc(C2=CC(=O)OC2Cc2ccc(O)cc2)c(O)c1 (stereo unspecified)
inactive: all assays above

C[C@@H]1C(=O)O[C@H]2CC34[C@H]5C[C@@H](C(C)(C)C)C36[C@@H](OC(=O)[C@@H]6O)OC4(C(=O)O5)[C@]21O (stereo partly specified)
inactive: all assays above
